Values joined by “and” are separate entries in the source; they are usually repeats but may differ in a detail not shown here. Identical values can stand only once. Results filed as inconclusive are left out. A call without a number means that no potency is given here. More than one record can exist for a structure, and the calls need not agree. Active and inactive are the calls of the source. The call rests on the fitted dose curve; in most records, active means well fitted curve in the direction sought with a large enough effect in the repeat runs; inconclusive means weak or mixed curves; inactive means no such curve, though single readings can be large; an effect the other way counts as inactive or inconclusive.
Assays:
[1] = Caspase-3/7 induction in HepG2 cells by small molecules, qHTS assay (AID 1346978); conditions: HepG2 caspase-3/7 activation, Caspase-Glo luminescence, 17 h; series mostly up to 92.4 µM; further: nearly all actives have a fitted effect of over 15% in size
Procedure, shortened: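 Wild-type HepG2 cells (2,000/well) were settled 5 h at 37 C, 5% CO2, then exposed to compounds in DMSO for 17 h. Caspase-3/7 activity was read by luminescence 30 min after adding Caspase-Glo 3/7 reagent at room temperature.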

[2] = Caspase-3/7 induction in CHO-K1 cells by small molecules, qHTS cell viability counter screen (AID 1346979); conditions: CellTiter-Fluor fluorescence, 17 h; series mostly up to 92.4 µM; further: nearly all actives have a fitted effect of over 35% in size; further: potency means the concentration at half of the fitted maximal effect
Procedure, shortened: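 Cytotoxicity counter screen run in parallel with the caspase-3/7 assay: CHO-K1 cells, 16hr compound treatment at 37C, then CellTiter-Fluor for 1hr before fluorescence reading.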

[3] = Caspase-3/7 induction in CHO-K1 cells by small molecules, qHTS assay (AID 1346980); conditions: CHO-K1 caspase-3/7 induction, Caspase-Glo luminescence, 17 h; series mostly up to 92.4 µM; further: nearly all actives have a fitted effect of over 15% in size
Procedure, shortened: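 Wild-type cells were seeded at 1,500 per well and settled 5 hr at 37 C, 5% CO2, then exposed to DMSO-dissolved compounds for 17 hr. Caspase-Glo 3/7 reagent was added, and luminescence was read after 30min at room temperature.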

[4] = Caspase-3/7 induction in HepG2 cells by small molecules, qHTS cell viability counter screen (AID 1346981); conditions: CellTiter-Fluor fluorescence, 17 h; series mostly up to 92.4 µM; further: nearly all actives have a fitted effect of over 30% in size; further: potency means the concentration at half of the fitted maximal effect
Procedure, shortened: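 In this quantitative HTS counter screen, compounds delivered in DMSO were left on unmodified HepG2 cells for 16 hr at 37 C. Viability was then determined fluorometrically with CellTiter-Fluor, in parallel with caspase-3/7 induction in the same wells.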

[5] = target: Nuclear receptor subfamily 1 group I member 2 (Homo sapiens) (UniProt O75469); assay: Human pregnane X receptor (PXR) small molecule agonists, qHTS assay (AID 1346982); conditions: PXR-Luc HepG2, CYP3A4 luciferase reporter, 24 h; series mostly up to 92.4 µM; further: nearly all actives have a fitted effect of over 35% in size; further: potency means the concentration at half of the fitted maximal effect
Nuclear receptor subfamily 1 group I member 2 (Homo sapiens), sequence (O75469 whole entry, looked up): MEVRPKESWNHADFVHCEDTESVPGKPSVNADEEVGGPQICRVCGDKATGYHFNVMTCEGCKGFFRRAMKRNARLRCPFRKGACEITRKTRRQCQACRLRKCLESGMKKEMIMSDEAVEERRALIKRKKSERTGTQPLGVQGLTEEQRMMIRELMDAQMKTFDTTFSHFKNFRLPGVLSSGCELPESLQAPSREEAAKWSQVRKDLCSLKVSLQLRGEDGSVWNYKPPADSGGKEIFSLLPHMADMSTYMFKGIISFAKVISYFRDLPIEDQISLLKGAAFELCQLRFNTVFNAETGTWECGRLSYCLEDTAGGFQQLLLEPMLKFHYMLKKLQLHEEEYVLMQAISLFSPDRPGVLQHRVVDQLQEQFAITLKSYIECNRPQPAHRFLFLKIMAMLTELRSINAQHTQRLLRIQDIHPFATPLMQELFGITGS
Procedure, shortened: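 Reporter HepG2 cells expressing PXR-Luc are cultured in charcoal-stripped FBS (5%), treated with compounds for 24 hr at 37 C, and assayed by ONE-Glo luminescence after 30 min at room temperature.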

[6] = target: Cytochrome P450 2D6 (Homo sapiens) (UniProt P10635); assay: Cytochrome P450 Family 2 Subfamily D Member 6 (CYP2D6) small molecule antagonists: luciferase reporter qHTS assay (AID 1671196); conditions: P450-Glo CYP2D6 enzyme assay, luciferin luminescence, 1 h; series mostly up to 115 µM; further: nearly all actives have a fitted effect of over 50% in size; further: potency means the concentration at half of the fitted maximal effect
Cytochrome P450 2D6 (Homo sapiens), sequence (P10635 whole entry, looked up): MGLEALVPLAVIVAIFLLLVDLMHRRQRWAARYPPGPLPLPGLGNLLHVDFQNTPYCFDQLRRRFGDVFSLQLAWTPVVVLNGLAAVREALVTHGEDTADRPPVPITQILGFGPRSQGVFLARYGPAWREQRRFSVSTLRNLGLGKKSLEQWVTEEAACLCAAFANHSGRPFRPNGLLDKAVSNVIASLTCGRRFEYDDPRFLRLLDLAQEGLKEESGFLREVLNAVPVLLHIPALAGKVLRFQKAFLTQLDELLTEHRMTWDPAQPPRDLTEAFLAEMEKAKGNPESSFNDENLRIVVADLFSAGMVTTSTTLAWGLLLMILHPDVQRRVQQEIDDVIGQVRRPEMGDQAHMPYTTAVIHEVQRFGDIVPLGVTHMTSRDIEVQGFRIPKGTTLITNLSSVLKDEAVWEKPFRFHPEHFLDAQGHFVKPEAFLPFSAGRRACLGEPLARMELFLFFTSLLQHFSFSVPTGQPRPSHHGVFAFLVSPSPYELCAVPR
Procedure, shortened: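 Test chemicals meet CYP2D6 plus proluciferin substrate (10 min, RT); NADPH regenerating solution then drives turnover for 1 h. Detection reagent halts the reaction; luminescence measured after 20 min.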

[7] = target: Cytochrome P450 2C19 (Homo sapiens) (UniProt P33261); assay: Cytochrome P450 Family 2 Subfamily C Member 19 (CYP2C19) small molecule antagonists: luciferase reporter qHTS assay (AID 1671197); conditions: P450-Glo CYP2C19 enzyme, luciferin luminescence, 1 h; series mostly up to 115 µM; further: nearly all actives have a fitted effect of over 65% in size; further: potency means the concentration at half of the fitted maximal effect
Cytochrome P450 2C19 (Homo sapiens), sequence (P33261 whole entry, looked up): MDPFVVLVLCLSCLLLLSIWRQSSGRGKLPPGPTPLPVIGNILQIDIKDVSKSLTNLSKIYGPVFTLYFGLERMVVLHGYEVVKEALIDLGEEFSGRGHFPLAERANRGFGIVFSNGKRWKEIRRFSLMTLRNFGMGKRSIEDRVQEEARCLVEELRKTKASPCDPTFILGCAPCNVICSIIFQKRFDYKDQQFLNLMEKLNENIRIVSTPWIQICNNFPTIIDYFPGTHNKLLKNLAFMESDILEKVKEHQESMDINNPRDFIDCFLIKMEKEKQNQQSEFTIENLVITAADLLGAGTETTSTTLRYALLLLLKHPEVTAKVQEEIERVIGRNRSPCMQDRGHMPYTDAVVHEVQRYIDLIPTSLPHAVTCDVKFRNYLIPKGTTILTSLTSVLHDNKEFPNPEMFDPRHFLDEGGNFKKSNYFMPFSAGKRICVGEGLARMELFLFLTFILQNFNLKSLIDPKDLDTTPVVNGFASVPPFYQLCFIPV
Procedure, shortened: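 Quantitative high-throughput screen of the Tox21 library using CYP2C19 with proluciferin substrate. Reaction: NADPH regeneration, 37C, 1 h, after 10 min compound preincubation at room temperature. Readout: luminescence.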

[8] = target: Cytochrome P450 1A2 (Homo sapiens) (UniProt P05177); assay: Cytochrome P450 Family 1 Subfamily A Member 2 (CYP1A2) small molecule antagonists: luciferase reporter qHTS assay (AID 1671199); conditions: P450-Glo CYP1A2 enzyme, luciferin luminescence, 1 h; series mostly up to 115 µM; further: nearly all actives have a fitted effect of over 50% in size; further: potency means the concentration at half of the fitted maximal effect
Cytochrome P450 1A2 (Homo sapiens), sequence (P05177 whole entry, looked up): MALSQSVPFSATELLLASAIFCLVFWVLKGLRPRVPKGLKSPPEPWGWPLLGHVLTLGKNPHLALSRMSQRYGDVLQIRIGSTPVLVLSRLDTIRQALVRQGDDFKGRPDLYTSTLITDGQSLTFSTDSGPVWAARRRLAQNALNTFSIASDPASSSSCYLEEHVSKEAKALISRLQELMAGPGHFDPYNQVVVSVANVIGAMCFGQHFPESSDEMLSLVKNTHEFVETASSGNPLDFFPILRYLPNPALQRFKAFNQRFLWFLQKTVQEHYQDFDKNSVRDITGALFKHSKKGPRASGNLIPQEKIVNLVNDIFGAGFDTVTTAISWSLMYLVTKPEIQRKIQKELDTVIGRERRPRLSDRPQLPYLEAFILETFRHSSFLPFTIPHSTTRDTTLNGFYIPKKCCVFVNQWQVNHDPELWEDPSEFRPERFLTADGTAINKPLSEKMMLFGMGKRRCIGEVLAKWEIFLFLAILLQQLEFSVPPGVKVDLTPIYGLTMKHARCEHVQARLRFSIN
Procedure, shortened: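 Steps: enzyme-substrate mix dispensed; test compounds and furafylline control pinned in; 10 min room temperature; NADPH regeneration solution added, 1 h; reaction stopped with luciferin detection reagent; luminescence read after 20 min.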

[9] = target: Voltage-gated inwardly rectifying potassium channel KCNH2 (Homo sapiens) (UniProt Q12809); assay: Human Ether-a-go-go-Related Gene (hERG) channel small molecule antagonists: fluorescence cell-based qHTS assay (AID 1671200); conditions: hERG-U2OS cells, FluxOR thallium flux fluorescence; series mostly up to 76.8 µM; further: nearly all actives have a fitted effect of over 50% in size; further: potency means the concentration at half of the fitted maximal effect
Voltage-gated inwardly rectifying potassium channel KCNH2 (Homo sapiens), sequence (Q12809 whole entry, looked up): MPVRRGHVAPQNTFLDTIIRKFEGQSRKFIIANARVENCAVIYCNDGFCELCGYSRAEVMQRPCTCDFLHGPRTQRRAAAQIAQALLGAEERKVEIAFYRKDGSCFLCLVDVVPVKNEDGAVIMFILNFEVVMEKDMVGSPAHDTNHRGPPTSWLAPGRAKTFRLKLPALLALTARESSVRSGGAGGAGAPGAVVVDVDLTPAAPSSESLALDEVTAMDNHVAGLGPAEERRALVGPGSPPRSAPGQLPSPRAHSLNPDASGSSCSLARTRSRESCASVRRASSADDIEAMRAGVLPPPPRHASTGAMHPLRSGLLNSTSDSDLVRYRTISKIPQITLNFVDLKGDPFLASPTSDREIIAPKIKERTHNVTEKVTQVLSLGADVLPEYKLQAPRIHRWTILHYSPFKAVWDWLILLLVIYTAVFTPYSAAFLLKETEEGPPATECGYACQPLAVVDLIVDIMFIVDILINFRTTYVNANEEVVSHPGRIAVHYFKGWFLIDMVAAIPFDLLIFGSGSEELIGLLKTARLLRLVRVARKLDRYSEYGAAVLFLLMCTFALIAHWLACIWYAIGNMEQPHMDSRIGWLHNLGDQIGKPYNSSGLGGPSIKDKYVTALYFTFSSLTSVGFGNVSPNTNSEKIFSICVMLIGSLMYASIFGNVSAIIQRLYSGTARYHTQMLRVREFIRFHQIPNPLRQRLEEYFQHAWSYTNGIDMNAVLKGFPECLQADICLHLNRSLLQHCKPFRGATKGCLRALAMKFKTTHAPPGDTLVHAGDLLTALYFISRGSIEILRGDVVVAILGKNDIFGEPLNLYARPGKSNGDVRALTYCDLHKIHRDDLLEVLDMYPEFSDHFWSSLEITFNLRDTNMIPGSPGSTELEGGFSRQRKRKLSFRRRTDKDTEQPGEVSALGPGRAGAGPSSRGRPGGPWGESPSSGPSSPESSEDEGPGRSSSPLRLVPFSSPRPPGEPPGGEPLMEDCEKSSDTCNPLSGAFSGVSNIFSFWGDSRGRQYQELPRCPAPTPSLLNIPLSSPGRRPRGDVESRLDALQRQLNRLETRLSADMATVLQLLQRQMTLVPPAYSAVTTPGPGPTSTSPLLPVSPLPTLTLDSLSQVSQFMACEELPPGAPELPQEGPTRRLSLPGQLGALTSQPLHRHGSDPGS
Procedure, shortened: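 Fluorescence at 540 nm emission (480 nm excitation) was recorded kinetically for 2 min at 1-second intervals once the thallium-containing stimulus reached cells previously loaded with FluxOR II dye.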

[10] = target: Cytochrome P450 3A4 (Homo sapiens) (UniProt P08684); assay: Cytochrome P450 Family 3 Subfamily A Member 4 (CYP3A4) small molecule antagonists: luciferase reporter qHTS assay (AID 1671201); conditions: P450-Glo CYP3A4 enzyme, luciferin luminescence, 1 h; series mostly up to 115 µM; further: nearly all actives have a fitted effect of over 50% in size; further: potency means the concentration at half of the fitted maximal effect
Cytochrome P450 3A4 (Homo sapiens), sequence (P08684 whole entry, looked up): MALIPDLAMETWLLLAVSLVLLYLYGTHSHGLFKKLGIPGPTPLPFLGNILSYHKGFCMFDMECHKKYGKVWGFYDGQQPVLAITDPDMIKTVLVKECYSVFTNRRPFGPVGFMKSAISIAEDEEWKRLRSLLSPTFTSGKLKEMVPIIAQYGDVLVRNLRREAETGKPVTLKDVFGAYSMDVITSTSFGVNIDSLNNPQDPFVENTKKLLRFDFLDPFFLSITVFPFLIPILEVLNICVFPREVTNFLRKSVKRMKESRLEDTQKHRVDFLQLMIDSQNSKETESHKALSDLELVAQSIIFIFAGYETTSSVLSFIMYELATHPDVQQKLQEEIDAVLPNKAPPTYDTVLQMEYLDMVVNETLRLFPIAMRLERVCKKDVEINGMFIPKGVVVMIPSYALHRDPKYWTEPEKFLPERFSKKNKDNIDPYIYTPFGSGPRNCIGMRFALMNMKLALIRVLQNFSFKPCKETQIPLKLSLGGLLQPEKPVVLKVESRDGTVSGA
Procedure, shortened: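 qHTS, 1536-well. CYP3A4 + proluciferin substrate, cpd 10 min RT → NADPH regen 1 h RT → detection reagent 20 min → luminescence (RLU). Ketoconazole positive control.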

[11] = target: Nuclear receptor subfamily 1 group I member 2 (Rattus norvegicus) (UniProt Q9R1A7); assay: Rat pregnane X receptor (rPXR) activation by small molecules, qHTS assay (AID 1346983); conditions: rPXR luciferase reporter cells, One-Glo luminescence, 24 h; max activation: stronger effect = higher value; further: nearly all actives have a fitted effect of over 20% in size
Nuclear receptor subfamily 1 group I member 2 (Rattus norvegicus), sequence (Q9R1A7 whole entry, looked up): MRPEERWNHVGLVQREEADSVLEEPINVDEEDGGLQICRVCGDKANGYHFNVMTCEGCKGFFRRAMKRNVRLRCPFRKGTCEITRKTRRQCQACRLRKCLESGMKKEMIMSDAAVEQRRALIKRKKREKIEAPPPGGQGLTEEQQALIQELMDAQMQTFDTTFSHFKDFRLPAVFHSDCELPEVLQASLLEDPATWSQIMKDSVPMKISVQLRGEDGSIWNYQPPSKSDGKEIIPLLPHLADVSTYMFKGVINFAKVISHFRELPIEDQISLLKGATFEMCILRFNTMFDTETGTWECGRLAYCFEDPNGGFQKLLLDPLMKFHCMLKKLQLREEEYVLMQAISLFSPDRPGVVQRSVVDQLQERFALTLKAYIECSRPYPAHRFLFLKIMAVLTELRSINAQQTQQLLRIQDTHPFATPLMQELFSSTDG
Procedure, shortened: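 Cell-based rPXR luciferase reporter assay, 2,000 cells per well, rested 5hr at 37 C before compound addition in DMSO, then 24 hr at 37 C. One-Glo reagent was added and luminescence read after 30 min at room temperature.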

[12] = target: Nuclear receptor subfamily 1 group I member 2 (Homo sapiens) (UniProt O75469); assay: CYP3A4 induction through human pregnane X receptor (PXR) by small molecules, qHTS assay (AID 1346984); conditions: DPX-2 HepG2 PXR, CYP3A4-luciferin luminescence, 24 h; series mostly up to 46.1 µM; further: nearly all actives have a fitted effect of over 40% in size
Procedure, shortened: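 Induction measured in HepG2-based DPX-2 cells co-expressing human PXR and a CYP3A4 promoter-driven luciferase. After a 24-hour compound exposure, cells received CYP3A4 luciferin substrate at 3uM final for 3 hours, and light output was then recorded.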

[13] = target: Nuclear receptor subfamily 1 group I member 2 (Homo sapiens) (UniProt O75469); assay: Human pregnane X receptor (PXR) activation by small molecules, qHTS assay (AID 1346985); conditions: DPX-2 HepG2 CYP3A4-luciferase, 24 h; series mostly up to 38.3 µM; further: nearly all actives have a fitted effect of over 40% in size
Procedure, shortened: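 DPX-2 cells (HepG2 co-transfected with a PXR response element and a CYP3A4-promoter luciferase construct) were seeded at 2,000 per well, rested 5 hr at 37C, then exposed to DMSO-dissolved compounds for 24 hr. Activation was read as luciferase luminescence.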

[14] = target: Cytochrome P450 2C9 (Homo sapiens) (UniProt P11712); assay: Cytochrome P450 Family 2 Subfamily C Member 9 (CYP2C9) small molecule antagonists: luciferase reporter qHTS assay (AID 1671198); conditions: P450-Glo CYP2C9 enzyme assay, luciferin luminescence; series mostly up to 115 µM; further: nearly all actives have a fitted effect of over 50% in size; further: potency means the concentration at half of the fitted maximal effect
Cytochrome P450 2C9 (Homo sapiens), sequence (P11712 whole entry, looked up): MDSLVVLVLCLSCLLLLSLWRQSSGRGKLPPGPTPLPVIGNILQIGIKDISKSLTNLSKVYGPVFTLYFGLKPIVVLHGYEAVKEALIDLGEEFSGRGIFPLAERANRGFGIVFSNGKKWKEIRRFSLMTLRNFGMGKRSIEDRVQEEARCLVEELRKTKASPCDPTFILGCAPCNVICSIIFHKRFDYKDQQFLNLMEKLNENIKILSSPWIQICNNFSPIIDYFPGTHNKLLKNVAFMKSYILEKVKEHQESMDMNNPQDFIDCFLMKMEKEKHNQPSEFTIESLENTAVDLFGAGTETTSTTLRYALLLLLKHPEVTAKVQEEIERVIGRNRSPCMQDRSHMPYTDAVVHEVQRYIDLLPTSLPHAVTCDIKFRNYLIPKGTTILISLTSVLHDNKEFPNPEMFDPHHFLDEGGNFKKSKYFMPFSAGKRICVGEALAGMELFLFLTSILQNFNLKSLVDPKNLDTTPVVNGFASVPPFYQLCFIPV
Procedure, shortened: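 CYP2C9 activity was measured with a P450-Glo proluciferin substrate. Enzyme–substrate mix was held with compound for 10 min at room temperature, then NADPH regeneration solution was added for 1 h at 37C. Luciferin product was read as luminescence.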

SMILES | Potency [1] | Potency [2] | outcome [3] | Potency [4] | Potency [5] | Potency [6] | Potency [7] | Potency [8] | Potency [9] | Potency [10] | max activation [11] | Potency [12] | Potency [13] | Potency [14]
COc1ccc(C(=O)c2ccccc2)c(O)c1 | inactive | inactive | inactive | inactive | 60.1 µM (active) and 54.5 µM (active) | 44.1 µM (active) | 5.55 µM (active) and 10 µM (active) and 4.9 µM (active) | 19.7 µM (active) and 22.4 µM (active) and 12.9 µM (active) | 38.3 µM (active) and inactive | inactive | – | – | – | –
NC(=O)NO | inactive | inactive | inactive | inactive | – | – | – | – | inactive | – | – | – | – | –
Cc1c(N(C)C)c(=O)n(-c2ccccc2)n1C | inactive | inactive | inactive | inactive | 55.4 µM (active) and inactive | inactive | 32.2 µM (active) and inactive | 25.6 µM (active) | inactive | inactive | – | – | – | –
OCCCc1ccccc1 | inactive | inactive | inactive | inactive | inactive | inactive | 31.7 µM (active) and inactive | 35.6 µM (active) | inactive | inactive | – | – | – | –
COc1cc2c(c(OC)c1OC)-c1ccc(OC)c(=O)cc1[C@@H](NC(C)=O)CC2 | inactive | 381 nM (active) and 43.3 nM (active) and 298 nM (active) | inactive | inactive | 2.14 µM (active) and 5.4 nM (active) | inactive | inactive | – | inactive | – | – | – | – | –
Cn1cnc2c1c(=O)[nH]c(=O)n2C | inactive | inactive | inactive | inactive | – | – | – | – | inactive | – | – | – | – | –
C=CCOC(=O)CC(C)C | inactive | inactive | inactive | inactive | inactive | inactive | inactive | inactive | inactive | inactive | – | – | – | –
NC(=O)OCC(COC(N)=O)c1ccccc1 | inactive | inactive | inactive | inactive | inactive | inactive | inactive and 34.7 µM (active) | inactive | inactive | inactive | – | – | – | –
CN/C(=C\[N+](=O)[O-])NCCSCc1ccc(CN(C)C)o1 | inactive | inactive | inactive | inactive | inactive | inactive | inactive | inactive and 24.5 µM (active) | inactive | inactive | – | – | – | –
N[C@@H](Cc1c[nH]c2ccccc12)C(=O)O | inactive | inactive | inactive | inactive | inactive | 35.6 µM (active) and inactive | 31.8 µM (active) and inactive | – | inactive | inactive | – | – | – | –
CO[C@H]1C=CO[C@@]2(C)Oc3c(C)c(O)c4c(O)c(c(/C=N/N5CCN(C)CC5)c(O)c4c3C2=O)NC(=O)/C(C)=C\C=C[C@H](C)[C@H](O)[C@@H](C)[C@@H](O)[C@@H](C)[C@H](OC(C)=O)[C@@H]1C | inactive | 30.8 µM (active) and 34.8 µM (active) and 26.6 µM (active) | inactive | 27.4 µM (active) and 34.8 µM (active) and 23.7 µM (active) | – | inactive | 35.8 µM (active) and 50.8 µM (active) and 9.77 µM (active) | inactive | inactive | – | -4.8% (inactive) | – | – | –
O=C(O)Cc1cccc2ccccc12 | inactive | – | inactive | inactive | inactive | inactive and 6.33 µM (active) | inactive | 33.5 µM (active) and 43.5 µM (active) | inactive | inactive | -6.88% (inactive) | inactive | inactive | inactive
C[C@]12CC[C@@H]3c4ccc(O)cc4C[C@@H](CCCCCCCCCS(=O)CCCC(F)(F)C(F)(F)F)[C@H]3[C@@H]1CC[C@@H]2O (stereo partly drawn) | inactive | – | inactive | inactive | – | inactive | 7.1 µM (active) and 10.5 µM (active) and 6.92 µM (active) | inactive | inactive | 2 µM (active) and 1.86 µM (active) and 1.55 µM (active) | – | – | – | 2.83 µM (active) and 3.32 µM (active) and 2.75 µM (active)
NC(=O)N1c2ccccc2C=Cc2ccccc21 | inactive | inactive | inactive | inactive | 54.2 µM (active) and inactive | 1.99 µM (active) and inactive | 70.6 µM (active) and inactive | inactive | inactive | inactive | – | – | – | –
CCCCOCCOCCOC(C)=O | inactive | inactive | inactive | inactive | inactive | inactive | inactive | inactive | inactive | inactive | – | – | – | –

Reference: PubChem BioAssay (Tox21)
